Source: PubChem BioAssay (National Center for Advancing Translational Sciences (NCATS))
Most compounds without a hit are left out; they make up all but 10% or so of the library.
CCT chaperon mod: modulators of cytosolic chaperonin (CCT/TRiC) activity | purified chaperonin ATPase assay, HTRF ADP detection, 30 min | activity change, % (test concentration not listed), hits read low | actives 0.3% (n = 360,000); in the data active = activity change below about -30%
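ATPase activity: ADP formed was measured by HTRF Transcreener (665/615 nm ratio) after 30 min at 37 deg C with 10 uM ATP. Compounds screened at one 76 uM concentration against 40 or 20 nM TRiC in Tris pH 7.4/KCl/MgCl2/DTT buffer.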
VDR inh: vitamin D3 receptor (human) inhibition; P11473; VDR-SRC2-3 peptide fluorescence polarization, 2 h; Potency, µM, actives largely listed as inhibitors; actives 0.93% (n = 400,000); AID 504847
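Compounds are added to VDR with labelled SRC2-3 coactivator peptide and held 2 h at room temperature. Inhibition of the VDR–peptide interaction is then read as a change in fluorescence polarization.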
MmCpn inh: M. maripaludis TRiC chaperonin inhibition | Potency, µM (doses to about 76.9 µM), usual class: inhibitors | actives 0.031% (n = 330,000) | purified Mm-Cpn ATPase, ADP Transcreener TR-FRET; note: nearly all actives have a fitted effect of over 80% in size
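Compound-treated chaperonin, 25 nM final, turns over 10 uM ATP at 37°C for 30 min following a 10 min preincubation; ADP generated competes with ADP-d2 for Eu-cryptate antibody, lowering FRET.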
G9a inh: blocks human histone lysine methyltransferase G9a | Q96KQ7 | G9a H3K9 monomethylation, AlphaScreen, 2 h | Potency, µM (series often up to 102 µM), actives largely listed as inhibitors | actives 8.8% (n = 350,000); note: nearly all actives have a fitted effect of over 75% in size
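Using a bead-based AlphaScreen, monomethylated H3K9 product from 2 h room-temperature reactions (G9a 20 nM, peptide 500 nM, SAM 20 uM) was detected with 0.5 ug/mL rabbit anti-H3K9me1 antibody.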
Sfp inh: Sfp phosphopantetheinyl transferase inhibition; Potency, µM, hits mostly inhibitors; Q9F4F7; actives 3.5% (n = 310,000); AID 1490; Biochemical Sfp PPTase activity, qHTS;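 note: the enzyme is Sfp with the accession as filed and its product quenches rhodamine fluorescence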
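Fluorescence-quenching assay: 15 nM Sfp-PPTase preincubated 15 min at room temperature with compound, then 5 uM rhodamine-CoA and 12.5 uM BHQ-2-labelled YbbR peptide added. Fluorescence (ex 525/em 598 nm) read at start and after 30 min; difference gives rate.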
PLK1 PBD block: PLK1 (human) polo-box domain binding inhibition | P53350 | Plk1 PBD binding of FITC phosphopeptide, fluorescence polarization | Potency, µM, usual class: inhibitors | actives 2.8% (n = 360,000) | AID 720504; note: series mostly up to about 57 µM; nearly all actives have a fitted effect of over 65% in size
Target sequence (P53350 whole entry, looked up, the tested form may be a part): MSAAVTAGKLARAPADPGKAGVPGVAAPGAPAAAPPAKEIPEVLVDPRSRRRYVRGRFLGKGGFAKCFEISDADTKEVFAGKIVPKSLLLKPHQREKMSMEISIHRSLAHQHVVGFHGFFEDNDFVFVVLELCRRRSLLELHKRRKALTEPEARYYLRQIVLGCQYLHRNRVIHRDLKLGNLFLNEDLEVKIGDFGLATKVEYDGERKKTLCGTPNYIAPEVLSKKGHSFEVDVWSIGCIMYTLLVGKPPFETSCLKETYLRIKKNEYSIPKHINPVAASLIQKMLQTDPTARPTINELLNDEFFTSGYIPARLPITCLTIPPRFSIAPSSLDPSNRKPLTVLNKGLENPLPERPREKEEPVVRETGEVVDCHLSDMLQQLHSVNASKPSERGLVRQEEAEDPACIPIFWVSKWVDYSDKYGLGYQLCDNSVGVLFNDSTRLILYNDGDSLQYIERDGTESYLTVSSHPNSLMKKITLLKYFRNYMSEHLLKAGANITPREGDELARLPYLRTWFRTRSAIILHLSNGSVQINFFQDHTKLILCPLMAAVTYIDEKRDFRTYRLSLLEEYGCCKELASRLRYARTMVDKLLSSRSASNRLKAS
Numbers stand for hits; [ ] = remark or other dose. Unless noted, calls come from the whole dose curve; as a rule, active = well fitted curve in the direction sought with a large enough effect; inconclusive = small, poorly fitted or top-dose-only effect, or another doubt; inactive = no such curve, though single readings can be large; an effect the other way counts as inactive or inconclusive.

`Cc1c(N2C(=O)/C(=C\c3ccc(N(C)C)cc3)N(C)C2=S)c(=O)n(-c2ccccc2)n1C` gave CCT chaperon mod inactive, VDR inh inactive, MmCpn inh inactive, G9a inh 39.8µM, Sfp inh inactive and PLK1 PBD block inactive.
C=CCc1cc(Cl)ccc1OCCCNC(C)C was read as CCT chaperon mod inactive, VDR inh inactive, MmCpn inh inactive, G9a inh 8.9µM, Sfp inh inactive and PLK1 PBD block inactive.
`Cc1ccc(Nc2nc(C)c(NC(=O)c3ccc(C)cc3)c(Nc3ccc(C)cc3)n2)cc1` gave VDR inh inactive and G9a inh inconclusive.
For c1cc2c3c(cccc3c1)NC(c1ccc3c(c1)OCO3)N2 the results were CCT chaperon mod inactive, VDR inh inconclusive, MmCpn inh inactive, G9a inh 35.5µM, Sfp inh inactive and PLK1 PBD block inconclusive.
`COc1cc(Nc2nc3ccc(Cl)cc3nc2-n2nc(C)cc2C)cc(OC)c1` gave VDR inh inactive and G9a inh inactive.
`O=C(/C=C/C(=O)N1CCc2ccccc2C1)N1CCc2ccccc2C1` gave CCT chaperon mod inactive, VDR inh inactive, MmCpn inh inactive, G9a inh inactive, Sfp inh inactive and PLK1 PBD block inactive.
`O=C1c2ccccc2C(Nc2ccc(F)c(Cl)c2)N1Cc1ccco1` (stereo not drawn) gave CCT chaperon mod inactive, VDR inh 89.1µM, MmCpn inh inactive, G9a inh 44.7µM, Sfp inh 31.6µM and PLK1 PBD block inactive.
For COc1cccc(/C=C/c2nc(C#N)c(N3CCN(C)CC3)o2)c1 the results were VDR inh inactive and G9a inh inconclusive.
Screening CCc1c(C)sc2c1CCN(Cc1ccccc1F)C2c1ccccc1 (stereo not drawn) returned VDR inh inactive and G9a inh inconclusive.
For O=C(CN1CCN(Cc2ccc(F)cc2)C1=O)NCc1ccccc1 the results were VDR inh inactive and G9a inh inactive.
Screening Cc1ccc(NC(=O)C2CCC(CNC(=O)[C@@H]3Cc4ccccc4CN3)CC2)cc1 (stereo partly drawn) returned CCT chaperon mod inactive, VDR inh inactive, MmCpn inh inactive, G9a inh inactive[0.0925 µM], Sfp inh inactive and PLK1 PBD block inactive.
For N#Cc1cc([N+](=O)[O-])cnc1N(CCO)CCO the results were CCT chaperon mod inactive, VDR inh inactive, MmCpn inh inactive, G9a inh 7.1µM, Sfp inh inactive and PLK1 PBD block inactive.
Screening O=[N+]([O-])c1cnc(N2CCCCC2)c([N+](=O)[O-])c1 returned CCT chaperon mod inactive, VDR inh inactive, MmCpn inh inactive, G9a inh 10µM, Sfp inh inactive and PLK1 PBD block inactive.
`Cc1nc(NC(=O)c2cccnc2Cl)sc1C` gave CCT chaperon mod inactive, VDR inh inactive and PLK1 PBD block inactive.
`CCCCCCc1cc2cc(S(=O)(=O)c3ccc(Cl)cc3)c(=O)oc2cc1O` gave CCT chaperon mod inactive, VDR inh inactive, MmCpn inh inactive, G9a inh inactive, Sfp inh inactive and PLK1 PBD block inactive.
COC(=O)c1nn(-c2ccc(C)cc2)c2nnc(Cc3ccccc3)c(=O)n12 was read as CCT chaperon mod inactive, VDR inh inactive, MmCpn inh inactive, G9a inh 18µM, Sfp inh inactive and PLK1 PBD block inactive.
CCc1ccc(NC(=O)CSc2ncc(S(=O)(=O)c3cc(C)ccc3C)c(=O)[nH]2)cc1 was read as VDR inh inactive and G9a inh inactive.
CCOc1ccc(C2NC(=O)C(C#N)=C(S)N2c2ccc(OC)cc2)cc1OC (stereo not drawn) was read as CCT chaperon mod inactive, VDR inh inconclusive, MmCpn inh inactive, G9a inh inconclusive, Sfp inh 28.2µM and PLK1 PBD block inconclusive.
For COc1ccc(OC)c(-c2cc(C(=O)Nc3cccc(Cl)c3C)no2)c1 the results were VDR inh inactive and G9a inh inactive.
`Cc1cccc(-n2ccnc2SCC(=O)Nc2cccc3ccccc23)c1` gave VDR inh inactive and G9a inh 12.6µM.
Screening O=C1CC(c2ccccc2)c2cc(O)ccc2O1 (stereo not drawn) returned CCT chaperon mod inactive, VDR inh inactive, MmCpn inh inactive, G9a inh 3.5µM, Sfp inh inconclusive and PLK1 PBD block inactive.
For N#C/C(=C\c1cccc(Oc2ccccc2)c1)C(=O)N1CCOCC1 the results were CCT chaperon mod inactive, VDR inh 45µM, MmCpn inh inactive, G9a inh inconclusive, Sfp inh inactive and PLK1 PBD block inconclusive.
Screening COC(=O)c1nn(-c2ccccc2)c(Cl)c1/C=N/OCc1c(Cl)cccc1Cl returned CCT chaperon mod inactive, VDR inh inactive and PLK1 PBD block inactive.
CC1(C)C[C@@H]1C(=O)N/C(=C\CCCCSC[C@H](N)C(=O)O)C(=O)O was read as CCT chaperon mod inactive, VDR inh inactive, MmCpn inh inactive, G9a inh inactive[12.7 µM], Sfp inh 79.4µM and PLK1 PBD block inactive.
`Cc1oc(=O)oc1CN1CCN(c2cc3c(cc2F)c(=O)c(C(=O)O)c2n3C(C)S2)CC1` (stereo not drawn) gave VDR inh inconclusive, G9a inh inactive and Sfp inh inactive.
For N#Cc1cnc(SCC(=O)c2ccccc2)nc1N the results were CCT chaperon mod inactive, VDR inh inactive, MmCpn inh inactive, G9a inh 13µM, Sfp inh inconclusive and PLK1 PBD block inactive.
`O=C(c1ccc2c(c1)OCO2)N1CCN(c2ccccc2)CC1` gave CCT chaperon mod inactive, VDR inh inactive, MmCpn inh inactive, G9a inh inactive, Sfp inh inactive and PLK1 PBD block inactive.
For COc1cccc(CNC(=O)c2nc(Cn3nc(C)c(Br)c3C)no2)c1 the results were VDR inh inactive and G9a inh inconclusive.
For CCCCOC(=O)c1ccc(N=Nc2c(C)c(C#N)c(O)[nH]c2=O)cc1 the results were CCT chaperon mod inactive, VDR inh inactive, MmCpn inh inactive, G9a inh inactive, Sfp inh inactive and PLK1 PBD block inactive.
For Cc1[nH]c(=O)c(C#N)cc1-c1ccc2nccn2c1 the results were VDR inh inactive, G9a inh 12.6µM and Sfp inh inactive.
`CCOC(=O)c1nc2cc3n(c(C)c-2c1C)C(C)C(C)=C3C` (stereo not drawn) gave CCT chaperon mod inactive, VDR inh inactive, MmCpn inh inactive, G9a inh inactive[12.7 µM], Sfp inh inactive and PLK1 PBD block inactive.
Screening O=C(O)Cc1ccc(OCCNC[C@H](O)c2ccccc2)cc1 returned Sfp inh inactive.
